Active and inactive are the calls of the source. Unless noted, the rule behind the calls is not given here.

Here are results for 14 compounds from PubChem BioAssay.

The nature of test [1]: liver-stage malaria parasite load reduction – cell-based, known kinase inhibitor set, luminescence, hepatoma host viability (AID 624392).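 Note: infected cells incubated roughly two days before readout.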 The note with it: Plasmodium liver stage in hepatoma cells, luciferase luminescence, concentration not given here; liver cell % of control: measured here: host liver cell viability; parasite % of control: stronger effect = lower value.
A short description of test [2]: altered dexamethasone sensitivity, NF-kB reporter, cell-based, luciferase, IL-1B stimulus (AID 624486).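 For percent of negative control (+Dex): 100% = mean signal of vehicle control wells on the plate.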 The note with it: IL-1B + dexamethasone, luminescence; percent of negative control (+Dex): actives lie on both sides, concentration not given here; z-score: measured here: IL-1B alone, no Dex.
Test [3] is described as follows: C. elegans survival during P. aeruginosa infection – whole organism (AID 651566).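 Note: tested at 14 µM; sign flipped so higher z means a lower ratio.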 As to conditions: C. elegans killed by P. aeruginosa, survival ratio.
Test [4] can be described thus: pro-inflammatory signaling induction in mouse macrophages – cell-based, murine, luminescence (AID 652131). As to conditions: murine macrophage pro-inflammatory reporter, stronger effect = higher value.
Test [5] deals with Cellular tumor antigen p53 (Homo sapiens) (UniProt P04637). Put plainly: GFP-p53 level modulators in HPV16+ cells – imaging, known kinase inhibitor set, EGFP/DsRed ratio (AID 1053116).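 Note: cells exposed to compounds for 24 h at 37 °C before reading.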 As to conditions: GFP-p53 stability, stronger effect = higher value; EGFP object count: measured here: GFP-p53 positive objects count.
A short description of test [6]: inducers of IRF3 signaling, differentiated THP-1 – cell-based, PMA-stimulated THP-1, luminescence (AID 1053176). As to conditions: PMA-differentiated THP-1, IRF3 reporter luminescence; stronger effect = higher value.
Test [7] is described as follows: MELAS cybrid and Rieske KO viability enhancers – cell-based, MELAS cybrids, Rieske KO mouse fibroblasts, CellTiter-Glo, primary screen (AID 1508586;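 active = mean z-score across replicates of 1.96 or higher in either the MELAS or the Rieske mutant cell line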;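 note: z relative to plate mean and SD of compound and empty wells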). As to conditions: low glucose.
Setting [8] is: MELAS cybrid survival, CellTiter-Glo 48 h, stronger effect = higher value.
The mark [9] stands for this setting: Rieske KO mouse fibroblast survival, CellTiter-Glo 72 h.

Sequence of Cellular tumor antigen p53 (Homo sapiens) (P04637 whole entry, looked up): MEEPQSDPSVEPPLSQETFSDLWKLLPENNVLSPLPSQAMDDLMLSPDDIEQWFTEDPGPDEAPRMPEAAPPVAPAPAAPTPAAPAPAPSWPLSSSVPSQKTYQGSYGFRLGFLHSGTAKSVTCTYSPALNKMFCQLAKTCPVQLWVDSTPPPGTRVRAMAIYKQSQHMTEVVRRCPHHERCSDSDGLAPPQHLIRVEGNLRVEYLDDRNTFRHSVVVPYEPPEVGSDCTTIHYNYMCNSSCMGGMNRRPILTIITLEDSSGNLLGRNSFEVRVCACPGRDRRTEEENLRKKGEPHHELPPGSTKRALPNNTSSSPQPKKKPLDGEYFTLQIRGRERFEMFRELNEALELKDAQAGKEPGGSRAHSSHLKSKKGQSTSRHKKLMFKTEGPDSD

`COc1cc2ncn(-c3cc(O[C@H](C)c4ccccc4Cl)c(C(N)=O)s3)c2cc1OC` returned a liver cell % of control in test [1] of 137%. Besides, in test [1], the parasite % of control is 13.5% (active). Further, the percent of negative control (+Dex) in test [2] was 53.5% (inactive). Moreover, the z-score is -3.26 in test [2]; -0.155 (inactive) in test [3]; -1.16 (inactive) in test [4]; -1.03 in test [7] (setting [8]); 5.68 in test [7] (setting [9]). In addition, in test [5], the EGFP object count came to 5.5. For the same compound, in test [5], the EGFP/DsRed ratio is 0.108 (inactive). Further, the fraction signal in test [6] was -0.004 (inactive).
Compound `NC(=O)c1sc(-n2cnc3ccc(C(F)(F)F)cc32)cc1OCc1ccccc1Br` gave a liver cell % of control in test [1] of 104%. The parasite % of control in test [1] is 160% (inactive). Besides, in test [2], the percent of negative control (+Dex) was 98.5% (inactive). For the same compound, the z-score is 0.57 in test [2]; -0.455 (inactive) in test [3]; -0.965 (inactive) in test [4]; -0.166 (inactive) in test [7] (setting [8]); -0.246 in test [7] (setting [9]). Besides, the EGFP object count in test [5] came out at 4. The EGFP/DsRed ratio in test [5] is 0.119 (inactive). For the same compound, in test [6], the fraction signal was 0.007 (inactive).
In test [1], `O=C1Nc2ccc(-c3cccnc3)cc2/C1=C\c1cc(Br)c(O)c(Br)c1` yielded a liver cell % of control of 174%. In addition, in test [1], the parasite % of control was 13.3% (inactive). In test [2], the percent of negative control (+Dex) was 102% (inactive). The z-score in test [2] is -0.125; in test [3], 0.98 (inactive); in test [4], 0.575 (inactive); in test [7] (setting [8]) it was -0.192 (inactive); in test [7] (setting [9]), -0.185. Besides, the EGFP object count in test [5] was found to be 1.5. In addition, in test [5], the EGFP/DsRed ratio is 0.0182 (inactive). Also, the fraction signal in test [6] is -0.0065 (inactive).
The compound `NS(=O)(=O)c1ccc(N=Nc2c(O)[nH]c3cccc(CCc4ccncc4)c23)cc1` registered a liver cell % of control in test [1] of 87.4%. In addition, in test [1], the parasite % of control was 102% (inactive). Moreover, the percent of negative control (+Dex) in test [2] was 92.5% (inactive). In addition, the z-score was -0.56 in test [2]; -0.35 (inactive) in test [3]; 4.97 (inactive) in test [4]; -0.234 (inactive) in test [7] (setting [8]); -0.178 in test [7] (setting [9]). In test [5], the EGFP object count is 4. Moreover, the EGFP/DsRed ratio in test [5] is 0.0896 (inactive). Also, the fraction signal in test [6] was -0.003 (inactive).
In test [1], `c1ccc(-c2nc3n(c2-c2ccc4c(c2)OCO4)CCC3)nc1` showed a liver cell % of control of 103%. Further, in test [1], the parasite % of control was 16.7% (inactive). Further, the percent of negative control (+Dex) in test [2] was 102% (inactive). For the same compound, the z-score in test [2] is 0.295; in test [3], 1.04 (inactive); in test [4], 4.3 (inactive); in test [7] (setting [8]) it was -1.04 (inactive); in test [7] (setting [9]) it was 0.741. The EGFP object count in test [5] amounted to 6. For the same compound, the EGFP/DsRed ratio in test [5] is 0.172 (inactive). Besides, in test [6], the fraction signal is -0.003 (inactive).
`O=C1NC(=O)C(c2ccccc2Cl)=C1Nc1cccc(O)c1`: in test [1], the liver cell % of control was found to be 91.7%. The parasite % of control in test [1] is 148% (inactive). Moreover, in test [2], the percent of negative control (+Dex) was 88% (inactive). For the same compound, the z-score in test [2] is -0.19; in test [3], -0.34 (inactive); in test [4], 0.132 (inactive); in test [7] (setting [8]), -0.289 (inactive); in test [7] (setting [9]), -0.424. Moreover, the EGFP object count in test [5] was 5.5. For the same compound, in test [5], the EGFP/DsRed ratio is 0.0989 (inactive). For the same compound, the fraction signal in test [6] was -0.003 (inactive).
The compound `Clc1ccc(-c2nn3ncccc3c2-c2ccnc(Nc3ccccc3)n2)cc1` yielded a liver cell % of control in test [1] of 149%. The parasite % of control in test [1] was 29.7% (inactive). The percent of negative control (+Dex) in test [2] is 84% (inactive). Besides, the z-score in test [2] was -0.705; in test [3], 0.79 (inactive); in test [4] it was 0.464 (inactive); in test [7] (setting [8]), 0.298 (inactive); in test [7] (setting [9]), -0.499. Moreover, the EGFP object count in test [5] stood at 4. Besides, the EGFP/DsRed ratio in test [5] is 0.304 (inactive). The fraction signal in test [6] was -0.004 (inactive).
Take `CC(=Nc1ccc(S(N)(=O)=O)cc1)c1c(O)[nH]c2ccccc12`: in test [1], the liver cell % of control stood at 121%. Moreover, the parasite % of control in test [1] is 234% (inactive). The percent of negative control (+Dex) in test [2] was 176% (active). For the same compound, the z-score in test [2] is 5.95; in test [3], -0.905 (inactive); in test [4] it was 6.44 (active); in test [7] (setting [8]) it was -0.469 (inactive); in test [7] (setting [9]), -0.351. In addition, in test [5], the EGFP object count was 0.5. Further, in test [5], the EGFP/DsRed ratio is 0.00933 (inactive). In addition, the fraction signal in test [6] was 0.0025 (inactive).
The compound `COc1cc(C)c(N(C)C(=O)CN(C)C)cc1Nc1nc(Nc2cccc(F)c2C(N)=O)c2cc[nH]c2n1` returned a liver cell % of control in test [1] of 71.5%. For the same compound, the parasite % of control in test [1] was 391% (inactive). Further, the percent of negative control (+Dex) in test [2] was 110% (inactive). Besides, the z-score was 0.76 in test [2]; 0.1 (inactive) in test [3]; 0.717 (inactive) in test [4]; 3.65 (active) in test [7] (setting [8]); 1.35 in test [7] (setting [9]). Further, the EGFP object count in test [5] was found to be 5. The EGFP/DsRed ratio in test [5] was 0.2 (inactive). Further, the fraction signal in test [6] is -0.0115 (inactive).
Regarding `CNC(=O)c1cncc(/C=C/c2ccccc2C)c1`, in test [1], the liver cell % of control was determined as 170%. Moreover, the parasite % of control in test [1] was 27.9% (inactive). In test [2], the percent of negative control (+Dex) was 108% (inactive). Also, the z-score was -0.24 in test [2]; 0.255 (inactive) in test [3]; 0.604 (inactive) in test [4]; 0.836 (inactive) in test [7] (setting [8]); -0.131 in test [7] (setting [9]). For the same compound, in test [5], the EGFP object count turned out to be 4. The EGFP/DsRed ratio in test [5] is 0.0734 (inactive). In test [6], the fraction signal is 0.0395 (inactive).
On to `COC(=O)Nc1nc2ccc(Oc3ccc(NC(=O)Nc4ccccc4)cc3)cc2[nH]1`, for which the liver cell % of control in test [1] came out at 96.2%. Moreover, the parasite % of control in test [1] was 260% (inactive). Further, the percent of negative control (+Dex) in test [2] was 112% (inactive). Moreover, the z-score in test [2] is 1.13; in test [3], 0.065 (inactive); in test [4], 0.608 (inactive); in test [7] (setting [8]) it was -0.73 (inactive); in test [7] (setting [9]), -0.00674. In addition, in test [5], the EGFP object count worked out at 17.5. Besides, the EGFP/DsRed ratio in test [5] is 0.664 (inactive). Moreover, the fraction signal in test [6] is -0.0025 (inactive).
In the case of `COc1cc2c(cc1Nc1nc(Nc3ccsc3C(N)=O)c3cc[nH]c3n1)N(C(=O)CN(C)C)CCC2`, the liver cell % of control in test [1] was found to be 54.7%. Besides, the parasite % of control in test [1] was 369% (inactive). For the same compound, in test [2], the percent of negative control (+Dex) was 95.5% (inactive). The z-score in test [2] is -0.185; in test [3], -0.225 (inactive); in test [4], 2.59 (inactive); in test [7] (setting [8]), 2.79 (active); in test [7] (setting [9]) it was 10.1. Besides, in test [5], the EGFP object count stood at 1.5. Further, the EGFP/DsRed ratio in test [5] is 0.0536 (inactive). Moreover, the fraction signal in test [6] was -0.007 (inactive).
`Fc1ccc(-c2ncn(C3CCNCC3)c2-c2ccnc(Oc3ccc(Oc4ccccc4)cc3)n2)cc1` came in with a liver cell % of control in test [1] of 58.8%. Further, the parasite % of control in test [1] is 102% (inactive). Also, in test [2], the percent of negative control (+Dex) is 99% (inactive). In addition, the z-score is 0.615 in test [2]; -1.07 (inactive) in test [3]; -0.715 (inactive) in test [4]; -0.215 (inactive) in test [7] (setting [8]); -0.0474 in test [7] (setting [9]). The EGFP object count in test [5] is 28.5. Moreover, the EGFP/DsRed ratio in test [5] is 0.354 (inactive). Also, in test [6], the fraction signal was -0.002 (inactive).
Turning to `COc1cccc(-n2ncc3c(N/N=C/c4ccc(C)cc4)ncnc32)c1`, the liver cell % of control in test [1] stood at 114%. Moreover, the parasite % of control in test [1] is 130% (inactive). Further, the percent of negative control (+Dex) in test [2] is 105% (inactive). In addition, the z-score in test [2] is 0.92; in test [3] it was -0.225 (inactive); in test [4], -0.468 (inactive); in test [7] (setting [8]) it was -0.521 (inactive); in test [7] (setting [9]) it was 0.152. Besides, in test [5], the EGFP object count turned out to be 9.5. Besides, the EGFP/DsRed ratio in test [5] was 0.811 (inactive). For the same compound, the fraction signal in test [6] is 0.0005 (inactive).
